Eight compounds from PubChem BioAssay (NCATS) can be followed below.

Assay [1] has as its target Tyrosyl-DNA phosphodiesterase 1 (Homo sapiens) (UniProt Q9NUW8). Kind of assay: Confirmation Assay for Inhibitors of Tyrosyl-DNA Phosphodiesterase (TDP1) (AID 489007). Note: potency is the fitted concentration of half-maximal effect; nearly all actives have a fitted effect of over 40% in size. As to conditions: recombinant human TDP1 enzymatic activity, dose-response. The method in brief: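 Recombinant human Tdp1 (1 nM final), expressed in E. coli, preincubated 15 min with compound. Then 15 nM 5'-biotin/3'-phosphotyrosine-FITC DNA substrate added for 5 min at room temperature. AlphaScreen beads (10 ug/ml) added for 10 min; cleavage gives signal loss.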

Assay [2] concerns the target Ubiquitin carboxyl-terminal hydrolase 1 (Homo sapiens) (UniProt O94782). Kind of assay: Inhibitors of USP1/UAF1: Pilot qHTS (AID 504865).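 Note: rhodamine fluorescence freed from ubiquitin-rhodamine substrate followed over time; top concentration of the series differs between compounds; % is set by controls: 0 for no effect and ±100 for the full control effect; nearly all actives have a fitted effect of over 35% in size.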 As to conditions: purified USP1/UAF1, Ub-rhodamine cleavage fluorescence; series mostly up to 114 µM. The method in brief: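 USP1/UAF1 complex (1nM) preincubated with compound 15 min at room temperature, then Ub-Rho substrate (150nM final) added. Fluorescence read kinetically at 480/540 nm, 6 reads every 60 seconds. Buffer: 50mM HEPES pH 7.8, 0.5mM EDTA, 0.1 mg/ml BSA, 1mM TCEP, 0.01% Tween-20.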

The nature of assay [3]: S16 Schwann cell viability assay (CellTiter-Glo assay) (AID 624031).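 Note: cellular ATP luminescence as a viability measure; plate controls were DMSO-treated cells for no effect and cell-free wells for full effect; nearly all actives have a fitted effect of over 70% in size.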 The following applies: S16 rat Schwann cells viability, 24 h; series mostly up to 57.5 µM. The method in brief: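 Native S16 rat Schwann cells, 500-750 cells/well in DMEM with 10% FBS, dosed with compound after overnight culture and incubated 24h at 37 degree Celsius/5% CO2. Viability by CellTiter-Glo luminescence; % activity normalized to no-cell wells and DMSO-treated cells.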
Background: In ATP-based viability assays light output follows the ATP content of the culture.

Assay [4] can be described thus: S16 Schwann cell PMP22 intronic element firefly luciferase assay (AID 624032).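 Note: plate controls were DMSO for no effect and PTC124 positive control mean for full effect; nearly all actives have a fitted effect of over 30% in size.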 The following applies: S16 rat Schwann cells, PMP22 element FLuc, 24 h; series mostly up to 57.5 µM. The gist of the method:
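Rat S16 Schwann cells stably carrying firefly luciferase driven by a PMP22 intronic element, in 10% FBS, treated 24 h at 37 C. ONE-Glo luminescence normalized to PTC124 control and DMSO (0%); curves classed by r2, magnitude and activity.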

Assay [5] in a line: S16 Schwann cell PMP22 intronic element beta-lactamase assay (AID 624044; calls by dose curve;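 note: 0% = DMSO and -100% = potassium clavulanate positive control; nearly all actives have a fitted effect of over 15% in size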). As to conditions: S16 rat Schwann cells, PMP22 element beta-lactamase FRET, 24 h; series mostly up to 38.3 µM. The gist of the method: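 Rat S16 Schwann cells with beta-Lac driven by a PMP22 intronic element, compound-treated 24 h at 37 °C. LiveBLAzer FRET B/G read: 460 nm normalized to potassium clavulanate vs DMSO; 535 nm FRET as viability; concentration-effect curves classified.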

A further assay has as its system 7G8. Kind of assay: qHTS profiling for inhibitors of Plasmodium falciparum proliferation (AID 504749).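 For activity, negative = inhibition: 0% = DMSO vehicle and full inhibition = artemisinin control.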 Note: nearly all actives have a fitted effect of over 60% in size. Note: potency is the fitted concentration of half-maximal effect. As to conditions: P. falciparum in erythrocytes, SYBR Green DNA, 72 h; series mostly up to 28.7 µM. The method in brief: (§1)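 P. falciparum-infected erythrocytes (0.3% parasitemia, 2.5% hematocrit) incubated with compound 72 h at 37 C, 5% CO2. Parasite DNA detected by SYBR Green after lysis, overnight at room temperature; normalised to 0.29 uM artemisinin and DMSO.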

The test system of a further assay is CP215. The description is as above. As to conditions: P. falciparum in erythrocytes, SYBR Green DNA, 72 h; series mostly up to 28.7 µM. The method in brief: as §1
Another assay relates to CP291. The assay is described as above. The following applies: P. falciparum in erythrocytes, SYBR Green DNA, 72 h; series mostly up to 28.7 µM. The method in brief:
as §1

A further assay concerns CP297. Described as above. As to conditions: P. falciparum in erythrocytes, SYBR Green DNA, 72 h; series mostly up to 28.7 µM. The gist of the method:
as §1

The test system of the next assay is CP335. The assay is described as above. As to conditions: P. falciparum in erythrocytes, SYBR Green DNA, 72 h; series mostly up to 28.7 µM. The gist of the method:
as §1

Another assay deals with Dd2. The description is as above. As to conditions: P. falciparum in erythrocytes, SYBR Green DNA, 72 h; series mostly up to 28.7 µM. The method in brief:
as §1

The test system of a further assay is GB4. The description is as above. The following applies: P. falciparum in erythrocytes, SYBR Green DNA, 72 h; series mostly up to 28.7 µM. The gist of the method:
as §1

In another assay the test system is JCK. The description is as above. As to conditions: P. falciparum in erythrocytes, SYBR Green DNA, 72 h; series mostly up to 28.7 µM. The gist of the method:
as §1

The target in assay [6] is DNA polymerase eta (Homo sapiens) (UniProt Q9Y253). Kind of assay: qHTS for Inhibitors of Polymerase Eta: Confirmatory Assay for Cherry-picked Compounds (AID 720502). Note: potency is the fitted concentration of half-maximal effect. The following applies: Pol eta primer extension, TAMRA/BHQ fluorescence, 10 min. The gist of the method: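 Human Pol eta (10 nM) was preincubated with compounds for 15 min at room temperature before adding 50 nM (final) DNA substrate: primer plus TAMRA reporter strand annealed to a BHQ-2-labeled template. Fluorescence (ex 525/em 598 nm) was read at 0 and 10 min.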
DNA polymerase eta (Homo sapiens), sequence (Q9Y253 whole entry, looked up): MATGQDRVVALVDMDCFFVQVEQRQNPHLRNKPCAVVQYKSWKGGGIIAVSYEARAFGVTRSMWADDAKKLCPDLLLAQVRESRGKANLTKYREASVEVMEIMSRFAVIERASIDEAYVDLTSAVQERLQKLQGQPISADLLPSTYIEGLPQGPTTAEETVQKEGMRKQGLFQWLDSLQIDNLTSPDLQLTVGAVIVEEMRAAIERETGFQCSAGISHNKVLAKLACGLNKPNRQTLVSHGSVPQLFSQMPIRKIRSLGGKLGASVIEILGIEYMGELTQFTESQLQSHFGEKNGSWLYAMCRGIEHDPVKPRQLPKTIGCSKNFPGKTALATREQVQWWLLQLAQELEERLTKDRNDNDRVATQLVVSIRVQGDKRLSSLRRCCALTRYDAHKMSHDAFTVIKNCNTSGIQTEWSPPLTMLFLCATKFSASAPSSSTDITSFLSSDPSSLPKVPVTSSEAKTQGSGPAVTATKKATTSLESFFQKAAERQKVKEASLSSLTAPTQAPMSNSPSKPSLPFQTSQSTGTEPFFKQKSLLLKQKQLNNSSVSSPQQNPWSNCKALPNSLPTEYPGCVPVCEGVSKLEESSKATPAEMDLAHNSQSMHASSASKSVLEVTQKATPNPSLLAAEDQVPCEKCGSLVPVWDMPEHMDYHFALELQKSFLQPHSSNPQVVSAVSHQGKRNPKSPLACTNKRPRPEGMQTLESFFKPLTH
Background: In qHTS, concentration-response curves come from the screen itself.

Assay [7] is described as follows: qHTS profiling for inhibitors of Plasmodium falciparum proliferation (AID 504749).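 For activity, negative = inhibition: 0% = DMSO vehicle and full inhibition = artemisinin control.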 Note: nearly all actives have a fitted effect of over 60% in size. Note: potency is the fitted concentration of half-maximal effect. As to conditions: P. falciparum in erythrocytes, SYBR Green DNA, 72 h, at 28.7 µM (top of the series). The method in brief:
as §1

The test system of a further assay is AS120. The assay is described as above. The following applies: P. falciparum in erythrocytes, SYBR Green DNA, 72 h; series mostly up to 28.7 µM. The gist of the method: as §1
The next assay concerns ATS189. The assay is described as above. The following applies: P. falciparum in erythrocytes, SYBR Green DNA, 72 h; series mostly up to 28.7 µM. The method in brief: as §1
Another assay concerns CP247. The description is as above. The following applies: P. falciparum in erythrocytes, SYBR Green DNA, 72 h; series mostly up to 28.7 µM. The method in brief:
as §1

In a further assay the test system is W2. The assay is described as above. As to conditions: P. falciparum in erythrocytes, SYBR Green DNA, 72 h; series mostly up to 28.7 µM. The gist of the method: as §1
The target in assay [8] is Fructose-bisphosphate aldolase (Giardia intestinalis (strain ATCC 50803 / WB clone C6)) (UniProt A8B2U2). Kind of assay: qHTS Assay for Inhibitors of Fructose-1,6-bisphosphate Aldolase from Giardia Lamblia: Primary screen confirmation (AID 2787).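 Note: aldolase product measured through coupled diaphorase step turning resazurin into fluorescent resorufin; % is set by controls: 0 for no effect and ±100 for the full control effect; nearly all actives have a fitted effect of over 45% in size.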 As to conditions: purified Giardia aldolase enzyme activity; series mostly up to 57.5 µM. The gist of the method:
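Confirmation of primary hits by qHTS up to 57.5 uM final compound. Enzyme at 40 nM with 30 uM ZnCl2, 10 min RT pre-incubation, then substrate/coupling/resorufin-forming detection mix for 20 min before fluorescence read at 525/598 nm.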

Records with an inconclusive call do not appear. Values without a mark were called inactive. The list shows a part of the results. Calls of active or inactive are those of the source. Unless noted, calls come from the whole dose curve; as a rule, active = well fitted curve in the direction sought with a large enough effect; inconclusive = small, poorly fitted or top-dose-only effect, or another doubt; inactive = no such curve, though single readings can be large; an effect the other way counts as inactive or inconclusive.

Fructose-bisphosphate aldolase (Giardia intestinalis (strain ATCC 50803 / WB clone C6)), sequence (A8B2U2 whole entry, looked up): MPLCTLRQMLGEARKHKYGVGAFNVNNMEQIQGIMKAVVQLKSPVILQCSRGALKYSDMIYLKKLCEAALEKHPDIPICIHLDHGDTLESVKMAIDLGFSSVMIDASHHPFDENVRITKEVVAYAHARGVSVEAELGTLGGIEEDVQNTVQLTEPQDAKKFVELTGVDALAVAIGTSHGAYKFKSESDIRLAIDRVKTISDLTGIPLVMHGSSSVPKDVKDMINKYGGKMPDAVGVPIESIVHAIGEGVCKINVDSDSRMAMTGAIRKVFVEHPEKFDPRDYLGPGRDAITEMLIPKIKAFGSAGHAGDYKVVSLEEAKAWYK
Tyrosyl-DNA phosphodiesterase 1 (Homo sapiens), sequence (Q9NUW8 whole entry, looked up): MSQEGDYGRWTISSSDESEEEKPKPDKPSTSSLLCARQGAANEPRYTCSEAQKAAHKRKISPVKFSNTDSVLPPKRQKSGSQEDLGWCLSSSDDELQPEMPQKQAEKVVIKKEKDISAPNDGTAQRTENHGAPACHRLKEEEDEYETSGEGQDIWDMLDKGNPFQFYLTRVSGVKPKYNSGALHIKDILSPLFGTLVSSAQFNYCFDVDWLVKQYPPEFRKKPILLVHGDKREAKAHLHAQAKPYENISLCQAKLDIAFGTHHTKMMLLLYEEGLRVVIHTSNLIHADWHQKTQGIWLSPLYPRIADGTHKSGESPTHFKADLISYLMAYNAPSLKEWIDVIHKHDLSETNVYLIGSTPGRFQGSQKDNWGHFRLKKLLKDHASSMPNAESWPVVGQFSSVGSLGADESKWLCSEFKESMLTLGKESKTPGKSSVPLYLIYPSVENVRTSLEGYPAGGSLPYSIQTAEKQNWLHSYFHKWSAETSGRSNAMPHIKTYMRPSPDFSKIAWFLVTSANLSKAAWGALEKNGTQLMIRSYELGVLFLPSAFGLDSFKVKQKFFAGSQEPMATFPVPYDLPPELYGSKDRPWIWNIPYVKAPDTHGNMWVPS
Ubiquitin carboxyl-terminal hydrolase 1 (Homo sapiens), sequence (O94782 whole entry, looked up): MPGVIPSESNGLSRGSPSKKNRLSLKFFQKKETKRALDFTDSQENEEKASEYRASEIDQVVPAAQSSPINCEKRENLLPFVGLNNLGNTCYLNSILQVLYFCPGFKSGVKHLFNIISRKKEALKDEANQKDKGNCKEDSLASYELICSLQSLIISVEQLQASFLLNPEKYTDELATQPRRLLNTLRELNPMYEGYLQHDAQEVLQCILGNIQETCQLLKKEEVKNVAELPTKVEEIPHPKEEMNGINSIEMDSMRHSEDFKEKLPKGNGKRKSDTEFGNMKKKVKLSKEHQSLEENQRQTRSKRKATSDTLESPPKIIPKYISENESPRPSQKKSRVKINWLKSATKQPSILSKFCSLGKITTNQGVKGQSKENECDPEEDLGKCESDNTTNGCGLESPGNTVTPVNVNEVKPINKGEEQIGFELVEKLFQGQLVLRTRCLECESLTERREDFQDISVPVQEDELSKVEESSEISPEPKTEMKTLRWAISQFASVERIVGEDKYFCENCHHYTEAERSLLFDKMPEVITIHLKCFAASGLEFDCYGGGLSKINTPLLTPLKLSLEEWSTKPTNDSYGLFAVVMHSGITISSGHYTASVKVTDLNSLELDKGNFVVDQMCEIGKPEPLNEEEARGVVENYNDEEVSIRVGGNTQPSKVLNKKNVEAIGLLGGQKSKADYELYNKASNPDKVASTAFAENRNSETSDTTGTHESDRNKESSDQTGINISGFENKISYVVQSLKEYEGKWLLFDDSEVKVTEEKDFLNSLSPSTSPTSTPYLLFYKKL

Consider `Cc1cc(C)c2nc(-c3ccco3)cc(C(=O)O)c2c1`, for which, in assay [1], the Potency was 15.8 µM (active).
On to `Oc1cc2c(cc1O)[C@H]1c3ccc(O)c(O)c3OC[C@@]1(O)C2`, for which, in assay [2], the Potency result is “inactive”.
With `C=C1CC[C@H](O)C/C1=C/C=C1\CCC[C@]2(C)[C@@H]([C@H](C)CCCC(C)C)CC[C@@H]12`, the Potency entry (in assay [3]; in assay [4]; in the assay with CP215; in the assay on CP291; in the assay on CP297; with CP335) was “inactive” in each case. Also, the Potency entry with GB4 and with JCK was “inactive” in each case. Further, the call in assay [5] was inactive. The values for the Potency in the assay on 7G8 and in the assay with Dd2 were 11.2 µM (active) and 12.6 µM (active), respectively.
Turning to `C=CCn1c(=S)[nH]c2scc(-c3ccco3)c2c1=O`, the Potency in assay [6] is 26.9 µM (active).
Turning to `Cc1c(C(=O)O)c(O)cc2c1C(=O)c1c(O)c([C@H]3O[C@H](CO)[C@@H](O)[C@H](O)[C@H]3O)c(O)c(O)c1C2=O`, in assay [5], the call was inactive. Besides, the values for the activity, negative = inhibition in assay [7] (parasite line A) and in [7] (parasite line B) were 5.98% and 13.4%, respectively. Further, the Potency entry with 7G8, with AS120, in the assay on ATS189, in the assay on CP215, in the assay on CP247 and with CP291 was “inactive” each time. Besides, the Potency entry in the assay with CP297, in the assay on CP335, with Dd2, with GB4, in the assay with JCK and with W2 was “inactive” each time.
Regarding `COc1cc([C@H](Cc2ccccc2)NC(C)=O)oc(=O)c1`, the Potency in [6] is 23.9 µM (active).
For `Oc1[nH]c2ccc(Br)cc2c1N=Nc1nn[nH]n1`, the outcome in assay [8] was inactive.
`C=CCc1cc(C)ccc1OCCCn1ccnc1`: in [8], the compound was called inactive.
